Test results published in the supplement of paper PMC10338343.
± gives the standard deviation.

The sequences below were run on MILI (PIWIL2) piRISC loaded with piRNA #1 (26 nt) (assay: pre-steady-state target cleavage rate (min^-1); guide: piRNA #1 5'p-UGAGGUAGUAGGUUGUAUAGUAUCCA; MIWI and MILI are mouse PIWI proteins and EfPiwi is from a freshwater sponge; tags in brackets are library labels; higher = faster piRNA-guided slicing of the target). Conditions: auxiliary factor: 500 nM mouse GTSF1.
Experimental: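 Cleave-'n-Seq: a library of target RNAs (target site embedded in constant flanks, ACAGCATTCCGCGTTAGTGATATCCG... 5' flank; DNA-blocked outside the site) at 0.1 nM was incubated with 1 nM active mouse MILI or MIWI piRISC (synthetic 5'-monophosphorylated piRNA guide) with or without 500 nM mouse GTSF1 at 33 °C for 1 min to 16 h. Uncleaved targets were sequenced and normalised to non-target controls, and the pooled three trials were fitted to a burst-and-steady-state model to give the pre-steady-state cleavage rate (min^-1; k3 is constrained to at most 1e-4). Sequence is the target site only; target names encode pairing extent (gX:gY) and contiguous / 1-mismatch / 2-mismatch / bulge geometry. Fits with R² ≤ 0 are excluded.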

| Sequence | pre-steady-state target cleavage rate |
| --- | --- |
| GGAGACCCUACUAUACAACCUACUACCUCA | 0.207 ± 0.021 |
| GGAGACCUAACUAUACAUCCUACAACCUCA | 0.246 ± 0.033 |
| GGAGAGGAUACUAUACACCCUACUACCUCA | 0.122 ± 0.015 |
| GGAGACCUAUGAAUACUACCUACUACCACA | 0.00343 ± 0.0025 |
| GGAGAGGUACUAUACAACCUACUACCUCA | 0.089 ± 0.0084 |
| GGAGACCUAUCAAUACAUCCUACUACCUCA | 0.109 ± 0.02 |
| GGAGACCUAUGAUAUGUUGCUAGAACCUCA | < 0.0001 |
| GGAGACCUAUGAUUACAAGCUACUAGCUCA | 0.00635 ± 0.0034 |
| GGAGACGAUACUUUACAACCUACUACCUGA | 0.117 ± 0.021 |
| GGAGUGGAAACUAAACAACCUACUACCUCA | 0.201 ± 0.02 |
| GGAGAGGAUACUAUACAACCUACUCCCUCA | 0.0191 ± 0.006 |
| GGAGACGAUACUAUACAACGAACUACCUCA | 0.00414 ± 0.0015 |
| GGAGACCUAUGAUUACAACCUACUACCUGCA | 0.00769 ± 0.0026 |
| GGAGACCAUACUAUACAACCUACUACCAGA | 0.169 ± 0.027 |
| GGAGACCUAUGUAUACAAGCUACAACCUCA | 0.0946 ± 0.011 |
| GGAGACCUAUGUAUACAACCUACUAACUCA | 0.0355 ± 0.0081 |
| GGAGACGAUACUAACAACCUACUACCUCA | 0.173 ± 0.012 |
| GGAGACCAUACUAUACAAGCUACUACCACA | 0.32 ± 0.02 |
| GGAGAGGAGUACUAUACAACCUACUACCUCA | 0.0702 ± 0.0063 |
| GGAGUGGUUACUAUACAACCUACAACCUCA | 0.0861 ± 0.0095 |

| Sequence | pre-steady-state target cleavage rate |
| --- | --- |
| GGAGACCUAUGAAUCACAACCUACUACCUCA | 0.0111 ± 0.0034 |
| GGAGAGGAUACUAUGACAACCUACUACCUCA | 0.143 ± 0.013 |
| GGAGACCUAACUAUUGAACCUACUACCUCA | 0.0878 ± 0.011 |
| GGAGACCUAUCAAUACAACCAACUACCUCA | 0.00756 ± 0.0033 |
| GGAGAGGGAUACUAUACAACCUACUACCUCA | 0.237 ± 0.015 |
| GGAGACCUAUGAUAACAACCUACUACCGCA | 0.00318 ± 0.003 |
| GGAGACGAUACUUAUACAACCUACUACCUCA | 0.139 ± 0.012 |
| GGAGACCUAUGUAUACAACCUACUACCUAA | 0.0593 ± 0.0072 |
| GGAGACGAUACUAUACAACCUACGUACCUCA | 0.108 ± 0.013 |
| GGAGACCUAACUAGUACAACCUACUACCUCA | 0.0828 ± 0.019 |
| GGAGACCUUAAUAUACAACCUACUACCUCA | 0.0318 ± 0.0064 |
| GGAGACCUAACUAUACAACGUACUACCUGA | 0.00576 ± 0.0041 |
| GGAGACCUAUCUAUACAACCUAUCUACCUCA | 0.0483 ± 0.0065 |
| GGAGACGUUACUAUACAACCUUCUACCUCA | 0.00861 ± 0.0028 |
| GGAGACCAUACUAUACAACCUACUACCGCA | 0.203 ± 0.025 |
| GGAGACCUUACUAUACAACCUACUACAUCA | 0.106 ± 0.013 |
| GGAGACCAUACUAUACAACCUACUACCUUCA | 0.2 ± 0.018 |
| GGAGACCUAUGUAUACAAGCUACUACCACA | 0.177 ± 0.017 |
| GGAGACCUUACUAUACAACCGACUACCUCA | 0.00424 ± 0.0031 |
| GGAGAGGAUACUAUACAACGUACUAGCUCA | 0.00413 ± 0.0037 |
